According to PubChem BioAssay AID1159580 (chemical genetic matrix, 2015):
The whole screen tested about 5,500 compounds, of which about 2,000 (36%) were called active. Not shown: some 18% with an inconclusive outcome. No stated cut-off is given here; in the data, active means normalized growth mostly below about 0.91 (no sharp cut-off); inconclusive means no clear call, values can overlap the other calls; inactive means mostly above about 0.92. Some of the results follow.

Experiment: chemical genetic growth profiling, strain panel (AID 1159580);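 further: tested at 20 µM; growth read once vehicle control cultures reached saturation at 30 °C; 1 = growth at the plate median or of vehicle wells; lower values mean less growth of the strain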
Conditions: S. cerevisiae deletion strains, growth OD
[1] = locus YDL101C, strain DUN1, hits give low values
[2] = locus YHR030C, strain SLT2, hits give low values

Measured: normalized growth

Cc1c(C)c(C)c(CSc2nc3ccccc3[nH]2)c(C)c1C
inactive: locus YAL013W, strain DEP1, hits give low values 1.01 | locus YBR229C, strain ROT2, hits give low values 1.02 | locus YCL061C, strain MRC1, hits give low values 1.04 | [1] 1.03 | locus YDL134C, strain PPH21, hits give low values 1.02 | locus YDR150W, strain NUM1, hits give low values 1.02 | locus YEL061C, strain CIN8, hits give low values 1.03 | locus YGR078C, strain PAC10, hits give low values 1.03 | [2] 1.08 | locus YHR087W, strain rtc3, hits give low values 1.04 | locus YJL187C, strain SWE1, hits give low values 1.01 | locus YJR043C, strain POL32, hits give low values 1.04 | locus YJR075W, strain HOC1, hits give low values 1.07 | locus YKL190W, strain CNB1, hits give low values 1.03 | locus YLR039C, strain RIC1, hits give low values 1.02 | locus YLR058C, strain SHM2 (second series), hits give low values 1.06 | locus YLR085C, strain ARP6, hits give low values 1.01 | locus YLR262C, strain YPT6, hits give low values 1.03 | locus YML094W, strain GIM5, hits give low values 1.03 | locus YMR219W, strain ESC1, hits give low values 1.01 | locus YMR263W, strain SAP30, hits give low values 1.03 | locus YNL153C, strain GIM3, hits give low values 1.05 | locus YNL298W, strain CLA4 (second series), hits give low values 1.05 | locus YNL322C, strain KRE1, hits give low values 1.02 | locus YNR030W, strain Alg12, hits give low values 1.03 | locus YPL055C, strain LGE1, hits give low values 1.08 | locus YPL241C, strain CIN2, hits give low values 1.03 | locus YPR135W, strain CTF4, hits give low values 1.26

N#Cc1cccc(CSc2nc3ccc(C(F)(F)F)cc3[nH]2)c1
inactive: locus YAR019C, strain CDC15, hits give low values 0.965 | locus YBL105C, strain PKC1, hits give low values 0.968 | locus YBR135W, strain CKS1, hits give low values 0.973 | locus YBR136W, strain MEC1, hits give low values 0.968 | locus YBR160W, strain CDC28, hits give low values 0.968 | locus YDL017W, strain CDC7, hits give low values 0.972 | locus YDL028C, strain MPS1, hits give low values 0.978 | [1] 0.969 | locus YDL108W, strain KIN28, hits give low values 0.973 | locus YDL132W, strain cdc53, hits give low values 0.976 | locus YDL214C, strain PRR2, hits give low values 0.893 | locus YDR052C, strain DBF4, hits give low values 0.962 | locus YDR054C, strain cdc34, hits give low values 0.962 | locus YDR226W, strain ADK1, hits give low values 0.969 | locus YDR477W, strain SNF1, hits give low values 0.903 | locus YER123W, strain YCK3, hits give low values 0.881 | locus YER133W, strain GLC7, hits give low values 0.895 | locus YFL009W, strain cdc4, hits give low values 0.974 | locus YFL029C, strain CAK1, hits give low values 0.966 | locus YFR003C, strain YPI1, hits give low values 0.97 | locus YFR019W, strain FAB1, hits give low values 0.936 | locus YFR028C, strain CDC14, hits give low values 0.971 | locus YGR040W, strain KSS1, hits give low values 0.908 | locus YGR052W, strain FMP48, hits give low values 0.938 | locus YGR092W, strain DBF2, hits give low values 0.933 | [2] 0.858 | locus YHR079C, strain IRE1, hits give low values 0.851 | locus YHR082C, strain KSP1, hits give low values 0.965 | locus YHR205W, strain SCH9, hits give low values 0.898 | locus YIL147C, strain SLN1, hits give low values 0.972 | locus YJL095W, strain BCK1, hits give low values 0.901 | locus YJL128C, strain PBS2, hits give low values 0.909 | locus YJL157C, strain FAR1, hits give low values 0.89 | locus YJR016C, strain ILV3, hits give low values 0.97 | locus YJR066W, strain TOR1 (second series), hits give low values 0.848 | locus YJR066W, strain TOR1, hits give low values 0.935 | locus YKL048C, strain ELM1, hits give low values 0.963 | locus YKL067W, strain YNK1, hits give low values 0.889 | locus YKL101W, strain HSL1, hits give low values 0.901 | locus YKL193C, strain SDS22, hits give low values 0.973 | locus YKL203C, strain TOR2, hits give low values 0.937 | locus YLR133W, strain CKI1, hits give low values 0.898 | locus YLR403W, strain SFP1, hits give low values 0.907 | locus YML070W, strain DAK1, hits give low values 0.889 | locus YMR001C, strain CDC5, hits give low values 0.971 | locus YMR205C, strain PFK2 (second series), hits give low values 0.924 | locus YMR277W, strain FCP1, hits give low values 0.969 | locus YNL006W, strain LST8, hits give low values 0.97 | locus YNL020C, strain ARK1, hits give low values 0.892 | locus YNL161W, strain CBK1, hits give low values 0.965 | locus YNL183C, strain NPR1, hits give low values 0.92 | locus YNL207W, strain RIO2, hits give low values 0.966 | locus YNL222W, strain SSU72, hits give low values 0.976 | locus YNL307C, strain MCK1 (second series), hits give low values 0.89 | locus YOL078W, strain AVO1, hits give low values 0.974 | locus YOL136C, strain PFK27, hits give low values 0.858 | locus YOR061W, strain CKA2, hits give low values 0.9 | locus YOR119C, strain RIO1, hits give low values 0.962 | locus YOR231W, strain MKK1, hits give low values 0.871 | locus YOR329C, strain SCD5, hits give low values 0.96 | locus YPL031C, strain PHO85, hits give low values 0.88 | locus YPL153C, strain RAD53, hits give low values 0.899 | locus YPL204W, strain HRR25, hits give low values 0.877 | locus YPL209C, strain IPL1, hits give low values 0.967 | locus YPL256C, strain CLN2, hits give low values 0.882 | locus YPR025C, strain CCL1, hits give low values 0.972 | locus YPR106W, strain ISR1, hits give low values 0.956 | locus YPR111W, strain DBF20, hits give low values 0.946 | strain NNK1, hits give low values 0.944 | strain TSCII, hits give low values 0.965
active: locus YLR113W, strain HOG1, hits give low values 0.793
